# In the supplement of paper PMC8387472:
# Structures can show the parent of a compound that is named as a salt. ± gives the standard deviation of the averaged measurements.
# Test system: mESC LDLR-Dup GFP reporter (SpCas9 MH-deletion repair)
# Assay: fraction of GFP+ cells relative to DMSO control (fold change); higher = more MH-deletion repair to in-frame LDLR (or more editing)
# Details: 2 µM; 7 days post-transfection
row,Compound,fraction of GFP+ cells
1,CCN(CC)CCCC(C)Nc1ccnc2cc(Cl)ccc12 (stereo unspecified) [Chloroquine Phosphate],0.703 ± 0.14
2,C#Cc1cccc(Nc2ncnc3cc(OC)c(OCCCCCCC(=O)NO)cc23)c1,0.66 ± 0.054
3,Nc1[nH]cnc2ncnc1-2 [Adenine],0.896 ± 0.31
4,CC1(C)CCC2=C(O1)c1ccccc1C(=O)C2=O [Beta-Lapachone],0.973 ± 0.027
5,O=C(NCc1ccccc1)c1csc(Nc2ccncn2)n1 [Thiazovivin],0.987 ± 0.18
6,Cc1ccc(CNc2ncnc3ccc(-c4ccc(CO)o4)cc23)o1,1.08 ± 0.19
7,COc1ccc(CC(=O)Nc2nc3c(s2)CCc2ccccc2-3)cc1OC,1.51 ± 0.37
8,COc1c(N2CCNC(C)C2)c(F)cc2c(=O)c(C(=O)O)cn(C3CC3)c12 (stereo unspecified) [Gatifloxacin],0.995 ± 0.12
9,CN1CCCC(n2nc(Cc3ccc(Cl)cc3)c3ccccc3c2=O)CC1 (stereo unspecified) [Azelastine HCl],0.868 ± 0.11
10,O=C1NCCc2[nH]c(-c3ccncc3)cc21,1.61 ± 0.078
11,Nc1cc(F)ccc1NC(=O)/C=C/c1cnn(C/C=C/c2ccccc2)c1,0.555 ± 0.17
12,N#Cc1ccc(COC[C@H]2O[C@@H](n3c(NCc4ccc(Cl)c(Cl)c4)nc4c(N)ncnc43)[C@H](O)[C@@H]2O)cc1,1.89 ± 0.17
13,C[C@@H]1COCCN1c1cc(C2([S@](C)(=N)=O)CC2)nc(-c2cc[nH]c3nccc2-3)n1,0.429 ± 0.24
14,CC(C)(CNC(=O)c1cccc(-c2noc(C(F)(F)F)n2)c1)c1coc(-c2ccccc2)n1,0.849 ± 0.2
15,CCOC(=O)NCCCC(=O)NCCc1ccccc1,0.748 ± 0.18
16,CCn1cc(C(=O)O)c(=O)c2cc(F)c(N3CCN(C)CC3)cc21 [Pefloxacin Mesylate Dihydrate],1.13 ± 0.09
